Screen size: about 30,000 compounds; about 580 (1.9%) were called active. The sample holds actives, similar compounds and a random draw of the others, so the mix is not that of the screen. No stated cut-off is given here; in the data, active means inhibition above about 43%; inactive means the rest.
Biological target: Serine/threonine-protein kinase ULK1 (Homo sapiens) (UniProt O75385)
Experiment: ULK1 kinase inhibitors, primary screen, biochemical, AlphaScreen (AID 1259251);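 further: 0% = median of compound wells and 100% = no enzyme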
Conditions: AlphaScreen Atg13 phosphorylation by ULK1, luminescence; at 5.96 µM; hits give high values

Serine/threonine-protein kinase ULK1 (Homo sapiens), sequence (O75385 whole entry, looked up): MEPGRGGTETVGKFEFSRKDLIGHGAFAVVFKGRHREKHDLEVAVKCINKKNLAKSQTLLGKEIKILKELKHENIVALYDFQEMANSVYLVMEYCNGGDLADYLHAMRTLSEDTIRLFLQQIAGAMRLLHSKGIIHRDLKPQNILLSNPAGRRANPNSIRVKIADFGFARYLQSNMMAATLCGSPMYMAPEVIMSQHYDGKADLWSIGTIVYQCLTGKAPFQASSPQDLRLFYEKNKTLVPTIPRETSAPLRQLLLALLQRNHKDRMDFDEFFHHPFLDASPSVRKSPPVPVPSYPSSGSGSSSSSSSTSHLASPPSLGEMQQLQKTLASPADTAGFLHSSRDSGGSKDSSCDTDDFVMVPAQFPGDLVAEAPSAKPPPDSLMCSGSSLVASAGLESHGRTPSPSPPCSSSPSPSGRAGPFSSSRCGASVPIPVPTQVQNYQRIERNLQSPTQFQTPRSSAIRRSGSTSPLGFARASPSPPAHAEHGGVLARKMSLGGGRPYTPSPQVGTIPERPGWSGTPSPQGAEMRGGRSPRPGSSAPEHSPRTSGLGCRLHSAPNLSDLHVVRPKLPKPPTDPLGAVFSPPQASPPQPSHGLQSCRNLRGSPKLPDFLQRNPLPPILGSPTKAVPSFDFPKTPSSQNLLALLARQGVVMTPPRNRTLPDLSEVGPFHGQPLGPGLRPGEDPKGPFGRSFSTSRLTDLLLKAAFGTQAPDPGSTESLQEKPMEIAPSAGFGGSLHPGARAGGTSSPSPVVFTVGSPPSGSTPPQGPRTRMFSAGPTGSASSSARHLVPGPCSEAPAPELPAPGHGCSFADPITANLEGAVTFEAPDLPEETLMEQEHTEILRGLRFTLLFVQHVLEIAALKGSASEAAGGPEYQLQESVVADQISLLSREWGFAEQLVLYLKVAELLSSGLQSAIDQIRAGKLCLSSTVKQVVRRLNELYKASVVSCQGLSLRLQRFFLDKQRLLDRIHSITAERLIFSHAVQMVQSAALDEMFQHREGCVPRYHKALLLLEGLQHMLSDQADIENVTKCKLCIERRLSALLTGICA

SMILES | inhibition
COc1cc(C(=O)N2CCOCC2)ccc1Nc1cc(NCc2cccc(S(C)(=O)=O)c2)c(C(F)(F)F)cn1 | -14.6% (inactive)
Nc1nc(NCc2cccnc2)nc2c1ncn2-c1ccsc1 | 2.79% (inactive)
CCN(CC)C(=O)C1CCCN(c2cccc(C(=O)NCc3nc4ccccc4[nH]3)c2)C1 (stereo not drawn) | 7.49% (inactive)
O=C(NCc1cccc(C(F)(F)F)c1)c1cnc(NCCCN2CCCC2=O)s1 | -7.22% (inactive)
COc1cccc(CN(CCN(C)C)C(=O)c2cn3cc(-c4ccnc(N)n4)ccc3n2)c1 | 0.96% (inactive)
CNC(=O)c1ccccc1Nc1nc(Nc2ccc(-n3cnc(-c4ccc(C)nc4)n3)cc2)ncc1Cl | 8.9% (inactive)
CNC(=O)c1ccccc1Nc1cc(NC(=O)Cc2ccc(F)c(F)c2)ncc1C(F)(F)F | 32.8% (inactive)
c1cnc2ccc(Nc3nc4ncnc(NCc5nc6ccccc6[nH]5)c4[nH]3)cc2c1 | 15.5% (inactive)
O=C(Nc1ccc(N2CCOCC2)cc1)c1ccc2nc(Nc3ccncc3)sc2c1 | 52.9% (active)
c1ccc(CN2CCC(Nc3ccnc(NC4CCN(Cc5ccccc5)CC4)n3)CC2)cc1 | -6.32% (inactive)
COC(=O)c1ccc(C2Nc3c(C(=O)OC)cccc3C3C=CCC32)cc1 (stereo not drawn) | 7.56% (inactive)
C/C(CC(=O)NC1CCCC1)=N\NC(=O)COc1cccc(C)c1 | -34.7% (inactive)
Cc1cnc(Nc2ccc(N3CCOCC3)cc2)nc1Nc1ccccc1-c1ncn[nH]1 | 70.3% (active)
CC(C)n1c(-c2csc3ccccc23)nc2c(NCc3ccccc3)ncnc21 | 0% (inactive)
O=C1CCCN1CCCNc1nc(-c2ccccc2)nc2nc[nH]c12 | 9.26% (inactive)
CC(=O)Nc1ccc(Nc2ncnc3nc(N4CCOCC4)[nH]c23)cc1 | -7.72% (inactive)
O=C(Nc1ccc2[nH]ncc2c1)[C@@H]1C[C@H](O)CN1C(=O)Cc1ccc(Br)cc1 | 5.62% (inactive)
OCC1CCCN1c1nc(NC2CCN(Cc3ccccc3)CC2)c2ncn(Cc3ccc(C(F)(F)F)cc3)c2n1 (stereo not drawn) | -14.8% (inactive)
COc1cc(Nc2cc(N3CCN(Cc4ccc5c(c4)OCO5)CC3)ncn2)cc(OC)c1OC | -5.38% (inactive)
Cc1cc(NCc2cccc(C(F)(F)F)c2)nc(NC2CCC(O)CC2)n1 (stereo not drawn) | -8.27% (inactive)
c1cc(-c2ocnc2-c2ncco2)cc(Nc2ccc(N3CCOCC3)cc2)n1 | -5.51% (inactive)
OCCNc1nc(Nc2ccc3ncccc3c2)nc2nc[nH]c12 | 62.7% (active)
COc1ccc(CCNC(=O)c2cnc(-c3cccs3)s2)cc1 | -2.76% (inactive)

SMILES | inhibition
Cc1ncn(-c2ccc(Nc3nccc(-c4cc(C#N)cc(NC5CCN(C)CC5)c4)n3)cc2)n1 | 3.12% (inactive)
COc1cc(Nc2cc(NC3CC3)ncn2)cc(OC)c1OC | -5.2% (inactive)
OCCNc1nc(Nc2ccccn2)nc2nc[nH]c12 | 8.19% (inactive)
CC(C)c1nc2ccc(-c3ccnn3C)cc2c(=O)[nH]1 | -1.76% (inactive)
COc1cc2nc(Nc3nccc4ccccc34)nc(NCc3cccc(C(F)(F)F)c3)c2cc1OC | -3.82% (inactive)
CNC(=O)c1cc(F)ccc1Nc1cc(Nc2ccc3nc[nH]c3c2)ncc1C(F)(F)F | 3.83% (inactive)
O=C1CCCN1CCCNc1nc(Nc2ccc3ncccc3c2)nc2nc[nH]c12 | 67.6% (active)
COc1ccc(C(N)c2nc3ccc(-c4cn[nH]c4)cc3c(=O)[nH]2)cc1 (stereo not drawn) | 16% (inactive)
COc1ccc(CCNc2nc(Nc3ncccn3)nc3c2ncn3CCN2CCCC2=O)cc1 | 27.6% (inactive)
O=C(Nc1ccc(N2CCOCC2)cc1)c1cnc(Nc2ccc(-n3ccnc3)cc2)s1 | 17.6% (inactive)
CC(C)(C)c1ccc(S(=O)(=O)NCc2nc(-c3ccncc3)n[nH]2)cc1 | 2.8% (inactive)
Fc1cnc(Nc2ccc(Cn3ccnc3)cc2)nc1-c1cccc(N2CCOCC2)c1 | 45.9% (active)
CC(=O)Nc1ccc(NC(=O)c2ccc(-c3ccc(C(N)=O)cc3)s2)cc1 | -5.71% (inactive)
Cn1nccc1-c1cc(F)cc(-c2ccnc(Nc3ccc(-n4cnc(N5CCOCC5)n4)cc3)n2)c1 | 10.3% (inactive)
O=C(NCCCN1CCCC1=O)c1cccc(Cl)n1 | 10.3% (inactive)
Cc1ccc(CNC(=O)c2cn(C)c3c(=O)n(-c4ccccc4)c(=O)[nH]c23)cc1 | 1.67% (inactive)
CC(C)n1cnc2c(NC3CCN(Cc4ccccc4)CC3)nc(Nc3ccc(N4CCOCC4)cc3)nc21 | 11.3% (inactive)
Cn1nnnc1-c1ccc(Nc2nccc(-c3ccc(N4CCC(O)CC4)c(C#N)c3)n2)cc1 | 64.2% (active)
CC(C)n1cnc2c(Nc3ccc(N4CCOCC4)cc3)nc(Nc3ccncc3)nc21 | 55.3% (active)
COc1cccc(CN(CC2CC2)C(=O)Nc2ccc(-c3cn[nH]c3)cc2OC)c1 | -27.8% (inactive)
COc1ccc(-c2nc3ncnc(NCCN4CCOCC4)c3[nH]2)cc1 | 0.53% (inactive)
CNC(=O)c1ccccc1Nc1cc(Nc2ccc(C(=O)N(C)C)cc2)ncc1C(F)(F)F | 86.4% (active)
O=C(c1ccc(Nc2nccc(-c3ccc4c(=O)[nH]c(C5CC5)nc4c3)n2)cc1)N1CCCC1 | 62.9% (active)

SMILES | inhibition
CN(C)c1cccc(Nc2cc(C(=O)NC3CC3)c3ccccc3n2)c1 | 4.11% (inactive)
FC(F)(F)c1ccc(Cn2cnc3c(Nc4ccc5c(c4)OCO5)nc(N4CCC(N5CCOCC5)CC4)nc32)cc1 | 10% (inactive)
O=C(NCc1nc2ccccc2[nH]1)c1cccc(Nc2ncccn2)n1 | 10.3% (inactive)
O=C(NC1CCN(Cc2ccccc2)CC1)c1ccc(-c2ccccc2)s1 | -15.1% (inactive)
COc1cccc(CN(CCN(C)C)C(=O)c2c3ccc(-c4cn[nH]c4)cc3nn2CC2CC2)c1 | -4.47% (inactive)
O=C(NCc1cccnc1)c1cccc(Nc2ccc(N3CCOCC3)cc2)n1 | 5.75% (inactive)
COc1cc(N2CCOCC2)ccc1Nc1cc(Nc2ccccc2-n2cccn2)c(C(F)(F)F)cn1 | 77% (active)
c1cc(Nc2nc(Nc3ccc(N4CCOCC4)cc3)c3ncn(-c4ccsc4)c3n2)ccn1 | 19.3% (inactive)
Cc1noc(C)c1-c1nc(N)c2ncn(-c3ccccc3)c2n1 | 29.2% (inactive)
COc1cc(OC)nc(Oc2ccccc2/C=N/N(C)C(N)=S)n1 | 10.3% (inactive)
CCN(CC)C(=O)C1CCCN(c2nc(NCCOc3ccccc3)c3ncn(C(C)C)c3n2)C1 (stereo not drawn) | 4.04% (inactive)
COc1cc2nc(-c3csc4ccccc34)nc(Nc3ccc(Oc4ccccc4)cc3)c2cc1OC | -36.4% (inactive)
Oc1ccc(CCNc2nc(Nc3ccncn3)nc3c2ncn3C2CCCCC2)cc1 | 14.6% (inactive)
O=C(NCc1ccccc1)c1csc(Nc2ccc(N3CCOCC3)cc2)n1 | 25.3% (inactive)
CC(=O)Nc1ccc(Nc2nc(Nc3ccccn3)ncc2C)cc1 | 8.71% (inactive)
Cc1cccc(C(=O)NCc2ccccc2)c1N1CCC2(CC1)OCCO2 | 4.05% (inactive)
Nc1nc(NCc2ccccc2)cc(NCc2cccnc2)n1 | -4.44% (inactive)
CC(C)N(CCNC(=O)c1ccnc(Nc2ccc(C(F)(F)F)cc2)c1)C(C)C | -25.3% (inactive)
CC(C)n1cnc2c(NCCO)nc(Nc3ccc(C(F)(F)F)cc3)nc21 | -7.45% (inactive)
CC1(C(=O)Nc2ccc(-c3cn[nH]c3)cc2)COc2ccccc2C1 (stereo not drawn) | -8.37% (inactive)
O=C(NC1CC1)c1ccc(-c2nccc(NCc3nc4ccccc4[nH]3)n2)cc1 | -2.79% (inactive)
COc1cc2nc(Nc3ccc(-n4ccnc4)cc3)nc(Nc3cc(OC)c(OC)c(OC)c3)c2cc1OC | -15.5% (inactive)

Source: PubChem BioAssay AID1259251 (The Scripps Research Institute Molecular Screening Center, 2017)
